Screens (PubChem)
Marburg entry = blocks Marburg virus binding or cell entry; 18,000 compounds, 6.5% hits; Potency, µM (titrated, usually from 49.2 µM), for the others: at the top dose activity change, negative = inhibition, most hits filed as inhibitors; Marburg virus pseudotype entry/binding inhibition, cell-based; AID 720532
LASV entry inh = inhibitors of Lassa virus binding or entry into cells. AID 720533. Lassa virus pseudotyped entry inhibition, cell-based qHTS. Potency, µM (top dose mostly 49.2 µM), for inactives: top-dose activity change, negative = inhibition, usual class: inhibitors. 18,000 compounds, 4.1% hits
* = called active by the depositor; ? = inconclusive; · = not tested or not shown; ! = not confirmed by another sample; [ ] = remark or other dose. Only some compounds are listed: those with a hit (about 7.1% of all), similar ones and a draw of the others. The call rests on the fitted dose curve; tested in HEK293 cells. On the % scale 0 is the no-effect control and ±100 the full control effect; potency means the concentration at half of the fitted maximal effect.

SMILES	Marburg entry	LASV entry inh
CCN(CC)C(C)CN1c2ccccc2Sc2ccccc21 (stereo not given)	1.6µM*	14µM*
CCN(CC)CCCN(c1ccccc1)C1Cc2ccccc2C1	3.5µM*	8.9µM*
Nc1nonc1-c1nc2cnccc2n1C1CCCCC1	?	42%
CC(=O)c1ccc(OCc2cn(CC(=O)c3ccc(O)cc3)nn2)c(F)c1	7%	-21%
COc1cc2ncnc(Nc3ccc4c(cnn4Cc4ccccc4)c3)c2cc1OC	?	-24%
CCN1C(=S)NC(c2ccccc2)C(C(=O)OC)=C1C (stereo not given)	-2%[8.59 µM]	6%[8.59 µM]
CC[C@H]1CN2CC[C@@H]1C[C@H]2[C@@H](O)c1ccnc2ccc(OC)cc12	?	4%[17.8 µM]
COc1c(O)cc2c(=O)oc3c(OC)c(O)cc4c(=O)oc1c2c34	-12%	-1%
FC(F)(F)c1cccc(C2=CCN(CCc3ccc4ccccc4c3)CC2)c1	-1%	-1%
CC1=C(C(=O)OC(C)C)C(c2cccc([N+](=O)[O-])c2)C(C(=O)OC2CN(C(c3ccccc3)c3ccccc3)C2)=C(N)N1 (stereo not given)	-24%	-20%
CC(=O)Nc1c2sscc-2n(C)c1=O	11µM*	10µM*
CC[C@@H](C)[C@H](N)C(=O)O	4%	-3%
COc1ccc(NC(=O)c2ccc(-c3ccc(-c4noc(C)n4)cc3C)cc2)cc1OCCN(C)C	3.5µM*	22µM*
COC(=O)CC=C1c2ccc3c(c2[C@@H](OC)[C@@H]1C)OCO3	-6%[8.59 µM]	-2%[8.59 µM]
c1ccc2c(c1)Sc1ccccc1N2CCN1CCCC1	?	-28%
COc1ccc([C@]23Cc4c(ccc5ccccc45)[C@H](O2)C2=C(CCCC2=O)O3)cc1	-21%[8.59 µM]	13%[8.59 µM]
O=S(=O)(CCOCc1ccc(-c2ccc3ncnc(Nc4ccc(OCc5cccc(F)c5)c(Cl)c4)c3c2)o1)c1ccccc1	-30%	42%
CNCCCCOc1ccccc1Cc1ccccc1	7.1µM*	?
CCC1/C=C/C=CCC(C)C(O)[C@@](C)(O)C(=O)C(C)C(O)C(C)C(=O)C(C)C(O)C(C)C=CC(=O)O[C@H]2C(C)C(CC1)O[C@]1(CCC(C)C(CC(C)O)O1)C2C (stereo not given in full)	0.079µM*	?
C[C@]12C[C@@](C)(C=C1C=Cc1ccccc1)C(=O)C[C@H]2c1ccccc1	3%[8.59 µM]	0%[8.59 µM]
C[C@@H](NCCCc1cccc(C(F)(F)F)c1)c1cccc2ccccc12	6.3µM*	16µM*
C=CCOC(=O)C(C(C)=O)[C@@H](NC(=O)OC)c1ccc(F)cc1 (stereo not given in full)	20%[8.59 µM]	12%[8.59 µM]
CN(CCc1ccc(Cl)c(Cl)c1)CC(O)COc1ccc(NS(C)(=O)=O)cc1 (stereo not given)	?	3%
Cc1c(O)cccc1C(=O)N[C@@H](CSc1ccccc1)[C@H](O)CN1C[C@H]2CCCC[C@H]2C[C@H]1C(=O)NC(C)(C)C	11µM*	28µM*
COc1ccc2c(c1)-c1nc(-n3ncc(C(=O)NCC4CCCN(C)C4)c3C3CC3)ncc1CC2 (stereo not given)	?	0%
SMILES	Marburg entry	LASV entry inh
COc1cc(NCCCC(C)N)c2ncccc2c1 (stereo not given)	8.9µM*	10µM*
COC(=O)c1ccc(CN2C(=O)[C@]3(OCCC=C[C@@H]3C)c3cc(OC)ccc32)cc1	-23%[8.59 µM]	8%[8.59 µM]
O=C(OC1CNC(C#Cc2cc3ncnc(Nc4ccc(OCc5cccc(F)c5)c(Cl)c4)c3s2)C1)N1CCOCC1 (stereo not given)	13µM*	?
COc1cc(/C=C/C(=O)O)cc(OC)c1OC	2%	3%
CC(NCCC(c1ccccc1)c1ccccc1)c1ccccc1 (stereo not given)	11µM*	?
COC(=O)C1(O)CC2OC1(C)n1c3ccccc3c3c4c(c5c6ccccc6n2c5c31)C(=O)NC4 (stereo not given)	4µM*	?
CCCCCC(=O)N1C[C@@H](n2cc(C3CC3)nn2)[C@H](O)C[C@H]1c1ccccc1	-7%	17%
C=C(C[C@]1(C(=O)OC)C[C@]2(CC=C(C)C)C(=O)C(C(=O)CC(C)C)=C(O)[C@@](CC=C(C)C)(C1)C2=O)C(=O)OC	4%[8.59 µM]	·
O=C(c1cccs1)N1C[C@@H](n2cc(-c3ccc(F)cc3)nn2)[C@@H](O)C[C@@H]1c1ccc(Cl)cc1	?	-27%
CC(=O)OC[C@H]1O[C@H](CCON=C(C)CCN2CCCc3nc(C)c(C)cc32)C=C[C@H]1OC(C)=O	-28%[8.59 µM]	-19%[8.59 µM]
CCC(=O)c1ccc2c(c1)N(CCCN(C)C)c1ccccc1S2	22µM*	32µM*
COc1ccc2c(c1)OC/C(=C\c1ccc(OC)c(O)c1)C2=O	13µM*	-17%
Cc1cnc(CNc2ncnc3ccc(-c4ccccc4CN(C)C)cc23)cn1	-23%	1%
C[C@]12O[C@@H]1[C@@H](O)C(Br)=C(CO)[C@@H]2O	52%[8.59 µM]	3%[8.59 µM]
O=C1OC2(CCCCC2)CC2=C1[C@H]1O[C@](c3ccsc3)(Cc3ccccc31)O2	35%[8.59 µM]	-11%[8.59 µM]
COC1=CC2C(=O)C(C(c3ccccc3)C2C)C1(O)c1cccc(OC)c1 (stereo not given)	15%[8.59 µM]	8%[8.59 µM]
CCCC[C@]12Cc3cc(C#N)ccc3[C@H](O1)c1c(c3ccccc3oc1=O)O2	-8%[8.59 µM]	7%[8.59 µM]
CN1CCc2c(c3ccccc3n2Cc2ccccc2)C1	18µM*	?
COc1cc(O)cc(/C=C/c2ccccc2)c1	-12%	-29%
O=C(OCc1cn([C@H]2CN(CC3CCCCC3)[C@@H](c3ccc(Cl)cc3)C[C@H]2O)nn1)c1ccccc1	?	-35%
